# Screens (PubChem BioAssay)
# FMDV antiviral: antivirals against foot and mouth disease virus. FMDV antiviral cell-based qHTS. Potency, µM (top dose mostly 57.9 µM), hits mostly inhibitors. 1.2% of 410,000 active; calls by dose curve; tested in HEK293T cells; also: read-out not given here; nearly all actives have a fitted effect of over 45% in size
# SARS PLpro yeast: blocks SARS-CoV papain-like protease in a yeast assay | AID 485353 | Potency, µM (series often up to 32.9 µM), usual class: activators | 0.19% of 330,000 active | S. cerevisiae expressing SARS-CoV PLpro, growth rescue; calls by dose curve; also: nearly all actives have a fitted effect of over 55% in size
# HCV inh: blocks hepatitis C virus. Huh7.5.1 HCVcc-Cre infection, luciferase reporter, 44 h. Potency, µM (doses to about 41.8 µM), hits mostly inhibitors. 3.4% of 340,000 active. AID 651820; active = well fitted inhibition curve with a large enough effect; inconclusive = small, poorly fitted or top-dose-only effect, or another doubt; inactive = no such curve, though single readings can be large or run the other way
#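 Seed cells (1,000/well) for 4 h; treat with compound and infect with HCVcc-Cre, moi about 0.5. Incubate 44 h, then detect luciferase activity.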
# Marburg entry inh: Marburg virus entry inhibition | 1.8% of 300,000 active | AID 540276 | Marburg virus pseudotyped entry inhibition, cell reporter | Potency, µM (top dose mostly 37.8 µM), hits mostly inhibitors; calls by dose curve; tested in HEK293 cells
# HCMV inh: blocks human cytomegalovirus replication; HFF cells, HCMV-luciferase reporter, 72 h; stronger effect = lower value; activity change, negative = inhibition, % at 57.5 µM; 4.5% of 410,000 active; AID 1259415; in the data active = activity change below about -60%; inconclusive = no clear call, values can overlap the other calls; inactive = above about -39%
#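 Compounds were evaluated in HFFs infected with an HCMV luciferase reporter virus (MOI 1 PFU/cell). Luciferase in lysates collected 72 h post infection served as the replication measure.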
# LASV entry inh: inhibitors of Lassa virus binding or cell entry | Lassa virus pseudotype entry inhibition, cell reporter | Potency, µM (titrated, usually from 37.9 µM), actives largely listed as inhibitors | 1.2% of 300,000 active | AID 540256; calls by dose curve; tested in HEK293 cells; also: nearly all actives have a fitted effect of over 50% in size
# Numbers stand for hits; n = inactive; u = inconclusive; x = not tested or not shown. Only some compounds are listed: those with a hit (about 8% of all), similar ones and a draw of the others.
SMILES,FMDV antiviral,SARS PLpro yeast,HCV inh,Marburg entry inh,HCMV inh,LASV entry inh
CCOC(=O)C(CC)(CC)C(=O)/C=C/c1ccc(Br)cc1,u,n,u,n,-106.4,n
COc1ccc(CNCC(O)(c2ccccc2)c2ccc(F)cc2)cc1 (stereo not drawn),n,n,n,11µM,u,n
Cc1ccccc1CNC(=O)c1ccc(NC(=O)c2nsc3ccccc23)cc1,n,x,x,x,n,n
O=C1C2CCCN2C(c2ccccc2)N1c1ccc(F)cc1 (stereo not drawn),n,n,n,n,n,x
COc1ccccc1OCC(=O)Nc1nc(-c2ccc(S(=O)(=O)N3CCOCC3)cc2)cs1,u,x,16µM,u,n,u
O=c1c2oc3ccccc3c2n(Cc2ccc(Cl)cc2)c(=O)n1Cc1ccccc1,n,x,x,x,n,n
O=C(Nc1ccc(Br)cn1)c1coc(=O)c(Br)c1,n,n,n,n,n,n
COc1cccc(C(C(=O)NC2CCCC2)N(CCC(C)C)C(=O)CCC(=O)Nc2cc(C)on2)c1 (stereo not drawn),n,n,n,u,-65.8,u
Cc1cc(NC(=O)Cn2cc([N+](=O)[O-])cn2)n(Cc2ccc(F)cc2)n1,n,n,n,n,n,n
COc1ccc(OC)c(S(=O)(=O)Nc2ccc(F)cc2)c1,n,n,n,n,n,u
Cc1cccc(NC(=O)Cn2nc(-c3ccccc3)c3cnc4ccccc4c32)c1,n,x,x,x,n,n
Cc1cc(-c2ccc(NS(=O)(=O)c3ccccc3)c(C)c2)ccc1NS(=O)(=O)c1ccccc1,n,x,8.9µM,u,n,u
CCc1cccc(CC)c1NC(=S)NCCc1c(C)[nH]c2ccccc12,n,n,u,u,-71,u
OC[C@@H]1CN(Cc2ccc(-c3ccccc3)cc2)C[C@H](n2cnc3c(NCc4ccc(F)cc4)ncnc32)O1,28µM,x,x,x,-85,x
C[C@H](CCC(=O)O)C1CC[C@H]2C3CC[C@@H]4C[C@H](O)CC[C@]4(C)C3C[C@H](O)[C@]12C (stereo partly drawn),n,x,x,x,x,x
COc1ccccc1-n1c(/C=C/c2ccccn2)nc2ccccc2c1=O,u,n,u,u,-101,u
Cc1ccccc1Cn1c2ccccc2c2cnn(CC(=O)NCc3cccc(Cl)c3)c(=O)c21,n,x,x,n,-78.4,n
C#CCOc1c(Br)cc(C2C(C(=O)OC)=C(C)NC3=C2C(=O)c2ccccc23)cc1OCC (stereo not drawn),u,x,x,u,-63,n
O=C(COc1ccc([N+](=O)[O-])cc1)Nc1nc(-c2ccccn2)cs1,n,n,10µM,u,-71,u
CCOC(=O)N1CCN(C(=S)NC(=O)c2ccc(F)c(F)c2)CC1,n,n,n,n,-89,n
CC1(C)N=C(N)N=C(N)N1c1ccc(CCCCc2ccccc2)cc1,3.5µM,x,x,x,-101,x
COC(=O)N1c2ccccc2C23[C@@H]4CN5CCC[C@]6(CCC12C(O)(C6)C4=O)[C@H]53,n,x,x,x,x,x
COc1ccccc1NS(=O)(=O)c1cccc(NC(=O)Cc2cccs2)c1,n,n,u,n,n,16µM
Cc1occc1-c1nc(-c2ccccn2)no1,n,n,u,11.2µM,n,u
Cc1ccccc1NC(=O)c1cnc2sc(N3CCCC3)nn2c1=O,n,x,x,x,u,n
SMILES,FMDV antiviral,SARS PLpro yeast,HCV inh,Marburg entry inh,HCMV inh,LASV entry inh
CCN1C(C(=O)c2ccccc2)=C(OC(=O)COc2ccccc2)c2ccccc2S1(=O)=O,n,x,x,n,-60.2,n
CCOC(=O)c1c(NC(C)=O)c2c3c(sc2n1Cc1nc(-c2ccccc2OCC)oc1C)CCCC3,n,x,x,n,n,x
Cc1ccc(OCC(=O)Nc2ccc(N3CCN(C(=O)c4ccco4)CC3)cc2)cc1C,14.1µM,n,n,u,u,n
CCCC(=O)C1=C(c2ccc(C)c(C)c2)N(C(=O)CCC)n2c(CC)nnc2S1,n,x,x,x,-76,n
Cc1ccc2c(-c3ccnc(Nc4ccccc4)n3)c(-c3ccc(F)cc3)nn2n1,x,x,x,x,x,25µM
Cc1cc(Nc2cccc(Cl)c2)nc2ccc(NC(=O)c3cncc(Br)c3)cc12,n,x,x,x,-100,n
CCOCCCNC(=O)c1cnc2sc(N3CCCCCC3)nn2c1=O,n,x,x,x,n,n
Cn1nccc1C(=O)N(CCN1CCCCC1)CC1CCCN(C2CCCC2)C1 (stereo not drawn),n,n,14.1µM,u,n,n
COCCCNC(=O)CSc1c2c(nc3ccc(Cl)cc13)CCCC2,28µM,n,u,u,n,u
CC(NC(=S)Nc1ccccc1OC(F)F)C(C)(C)C (stereo not drawn),n,11µM,n,n,-65,n
Cc1ccc(N2CCN(c3ncccc3[N+](=O)[O-])CC2)c(C)c1,n,n,u,u,n,u
COc1ccc(NC(=O)c2nc[nH]c2C(=O)N[C@@H](C)C(=O)OC(C)(C)C)cc1,n,n,n,x,n,x
Cc1cccc(N(C)C(=O)CCNS(=O)(=O)c2ccc3c(c2)CCN3C(=O)C2CC2)c1,n,x,x,x,n,n
COc1cc(C(=O)NNC(=O)COc2cccc(F)c2)ccc1OCC(=O)N1CCOCC1,n,n,n,x,-70,x
COc1cccc(CNC(=O)CCCn2ncn3c(cc4occc43)c2=O)c1OC,n,x,x,n,n,n
Cc1cc(C)cc(N(C(=O)CCC(=O)Nc2cc(C)on2)C(C(=O)NC2CCCC2)c2ccco2)c1 (stereo not drawn),n,n,u,11.2µM,n,u
O=C(NC1CCCC1)C(c1ccncc1)N(Cc1ccccc1)C(=O)c1ccc(-c2ccccc2)[nH]1 (stereo not drawn),n,n,u,u,n,u
CN1CCC(n2cnc(-c3ccc(F)cc3)c2-c2ccnc(Nc3ccccc3)n2)CC1,x,x,x,x,x,15.8µM
CC(C)[C@H](NC(=O)C1CCCC1)C(=O)N1CCC[C@H]1C(=O)NCCc1ccccc1Cl,x,x,x,x,n,x
CC(C)c1c(C(=O)N2CCN(CCO)CC2)cnn1-c1nccc(-c2cccs2)n1,n,x,x,x,x,x
CN(C)C(=O)c1ccc(NC(=O)Cn2nnnc2-c2ccccc2F)cc1,n,x,x,n,n,n
Cc1ccc(NC(=O)CN2C(=O)CCc3ccccc32)cc1C,n,x,x,x,n,n
Cc1ccccc1C(=O)Nc1cccc(-c2cn3ccccc3n2)c1,u,n,14µM,u,n,u
CCCCOC(=O)Cn1nnc2sc(-c3ccccc3)cc2c1=O,n,x,x,n,n,n
Cc1ccc(CNC(=O)c2c(-c3cccc(Br)c3)noc2C)o1,n,x,x,x,n,n
CCn1cc(C=C2C(=O)N(C)C(=O)N(C)C2=O)c2ccccc21,n,n,n,n,n,n
